# PubChem BioAssay (NCI)
# Several values for one entry are separate records, joined by “and”; a condition that tells them apart may be missing. Equal entries are not always repeated. About 83,000 compounds went through this panel and 20% of them were active in at least one assay; those are over-represented in the sample as a whole.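 In brief: 96-well plates, 48 h treatment, single concentration, percent growth endpoint.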 Values without a mark were called inactive. Activity calls are given as the source filed them. How the source made its calls: active means growth percent below 10; inactive means the rest.
# Tested on: MDA-MB-468 breast
# Test: NCI-60 one-dose screen, 48 h (100 = growth as untreated, 0 = no growth, -100 = all killed)
# Conditions: 10 µM unless noted
row,Structure (SMILES),growth
1,CCCCCCCCCCCC[N+]1(CCCCCCCCCCCC)CCCC(C)C1 (stereo not given),-89.7% (active)
2,O=C(O)/C=C/C=C/c1ccccc1,93.6% and 112%
3,CN(C)c1ccc(Cc2ccc(N(C)C)cc2Cl)c(Cl)c1,88.7%
4,O=C(Nc1ncc(Cc2cc(Cl)ccc2Cl)s1)c1cccs1,18%
5,Cc1ccc(S(=O)(=O)NC(CCC(=O)Nc2ccc(Cl)cc2)C(=O)Nc2ccc(Cl)cc2)cc1 (stereo not given),29%
6,Nc1ccccc1NC(=O)c1ccc(CCCC(=O)Nc2ccc(C3CC3N)cc2)cc1 (stereo not given),-4.41% (active)
7,Cc1cc(Nc2cc(N3CCN(C)CC3)nc(/C=C/c3ccccc3)n2)n[nH]1,-17.8% (active)
8,COC(=O)C(Cc1ccccc1)Nc1nc(NC(Cc2ccccc2)C(=O)OC)nc(N2CCOCC2)n1 (stereo not given),108%
9,Cc1[nH]c2ccccc2c1/C=N/Nc1ncnc2sc3c(c12)CCN(CC(=O)OC(C)(C)C)C3,47.5%
10,N/C(=N\c1nc2c(Cl)cc(Cl)cc2s1)C(Cl)(Cl)Cl,-48.6% (active)
11,Cc1nn(Cc2ccccc2)cc1C(=O)Nc1sc2c(c1C(N)=O)CCC(=O)C2,47.2%
12,CCn1cc(C(=O)O)c(=O)c2cc(F)c(N3CCN(S(=O)(=O)c4ccc(Cl)cc4Cl)CC3)cc21,-1.55% (active)
13,CC(=O)N1N=C(c2ccc(C)cc2)CC1c1cn(-c2ccccc2)nc1-c1cccc(Nc2ccnc3cc(Cl)ccc23)c1 (stereo not given),9.76% (active)
14,CC(=O)Nc1cccc(-c2ccc3c(c2)NC(=O)/C3=C\c2ccc[nH]2)c1,21.1%
15,CCCCCCCCCCCCNC(=O)[C@H]1CSC(c2cc3ccccc3s2)N1 (stereo not given in full),-57.9% (active)
16,COc1ccc(/C=C2\N=C(Nc3ccccc3)N(NC(=O)c3ccccn3)C2=O)cc1,97.2%
17,COc1cc(OC)c(S(N)(=O)=O)cc1C(=O)/C=C/c1ccc(Cl)cc1,-57.8% (active)
18,COc1ccc(/C=C/C(=O)Nc2ncnc3nc[nH]c23)cc1,95.3%
19,CCOC(=O)C(CCN(C)C)c1ccccc1 (stereo not given),101%
20,Nc1ccc(N=Nc2ccccc2)c2cc(S(=O)(=O)O)ccc12,109%

row,Structure (SMILES),growth
1,CCN(CC)CCOc1ccc(/C(=C(\C)c2ccc(OC)c(F)c2)c2ccc(Cl)cc2)cc1,81.6%
2,COc1cccc(-c2nc3sccn3c2-c2ccnc(NCCCNS(=O)(=O)c3ccc(C(F)(F)F)cc3)c2)c1,42.5%
3,COc1ccc(-c2nc3sc(-c4ccccc4)c(-c4ccccc4)n3c2/C=C/C(=O)c2ccccn2)cc1,60%
4,CCOc1cc2ncc(C#N)c(Nc3ccc(F)c(Cl)c3)c2cc1NC(=O)CC1CCSS1 (stereo not given),-74.2% (active)
5,O=C(Nc1ccc(OCc2nnc(-c3ccccc3)o2)c(F)c1)Nc1ccc(Cl)c(Cl)c1,26.3%
6,CCOC(=O)c1c(CN2CCN(C)CC2)nc2ccc(Cl)cc2c1-c1ccccc1,63.7%
7,COc1cc(Nc2cc(O)c3c(=O)cc(-c4ccccc4)oc3c2)cc(OC)c1,11.7%
8,CC1Cc2cc(F)ccc2-n2cccc21 (stereo not given),136%
9,NC(CSC(c1ccccc1)(c1ccccc1)c1ccc(Cl)cc1)C(=O)O (stereo not given),-6.09% (active)
10,CC(Nc1ncnc2ccc(-c3cnc(N)nc3)cc12)c1ccccc1 (stereo not given),-28.6% (active)
11,COc1ccccc1Nc1nnc(-c2ccc(Cl)cc2)o1,14%
12,Nc1nc2c(c(-c3nc(N)nc4c3CCc3ccccc3-4)n1)CCc1ccccc1-2,112%
13,Cc1ccc(-c2nc(/C=C3/C(=O)Nc4ccc(F)cc43)c3ccccn23)cc1,77.3%
14,CC(C)(C)c1nn(-c2ccccc2)c2c1CC1(CN2Cc2ccc3c(c2)OCO3)C(=O)c2ccccc2C1=O,111%
15,Cc1cccc(-c2cc(O)c(C(=O)N3CCOCC3)s2)c1,14.1%
16,CCn1c(=O)c2c(=O)c3c4c(oc3oc2c2ccccc21)C(=O)c1ccccc1C4=O,-29.6% (active)
17,NC1(C(=O)N[C@@H](CCO)c2ccc(Cl)cc2)CCN(c2ncnc3[nH]ccc23)CC1,4.8% (active)
18,FC(F)(F)c1nn[nH]n1,99%
19,Clc1ccc(/C=N\N=C\c2ccc(Cl)c(Cl)c2)cc1Cl,78.5%
20,COc1ccc(N=c2nc3sc4cc(Cl)ccc4n3c(N)c2C#N)cc1,-7.79% (active)
